Each structure is given as a SMILES string. Among all 1,300 compounds or so, about 270 (21%) were called active. No rule for the calls is given here. A selection follows. Results with a measured potency or affinity are listed apart.

The test in a line: SK-MEL-5 parental cell viability loss, dose response, orthogonal assay for MITF inhibitor project, CellTiter-Glo, cherry-picked, set 3 (AID 493240). Particulars: SK-MEL-5 viability, ATP luminescence (CellTiter-Glo), 24 h; series mostly up to 35 µM. For orientation: In ATP-based viability assays light output follows the ATP content of the culture.
For `COc1ccc(C(=O)NCCSc2ccccc2C)cc1`, the outcome was inactive. The entry for `CCOc1ccc(NC(=O)c2ccccn2)cc1` is “inactive”; for `CC(C)N=C(NS(=O)(=O)c1ccccc1)C(Cl)(Cl)Cl` it is “inactive”. The entry for `O=C(Cn1cnc2ccccc2c1=O)Nc1ccc2c(c1)OCCO2` is “inactive”. For `Cc1nn(C)cc1/C=C/C(=O)c1cccs1` the value was “inactive”; for `Cc1ccn2c(Nc3ccccc3)c(-c3ccccn3)nc2c1`, “inactive”; for `O=[N+]([O-])c1cc(C(F)(F)F)ccc1NCCc1ccccn1`, “inactive”. Turning to `COc1ccc(COC(=O)c2n[nH]c3ccccc23)cc1F`, the outcome was inactive.

Regarding `Cc1cc(Br)ccc1OCc1nc(-c2cccnc2)no1`, the result was inactive. For `O=C(NC1CCCCCC1)c1cc2ccccc2oc1=O` the value was “inactive”; for `CCOC(=O)c1cc([N+](=O)[O-])c([N+](=O)[O-])cc1NC(C)=O`, “inactive”. The entry for `N/C(CS(=O)(=O)c1ccccn1)=N\OC(=O)c1ccccc1Cl` is “inactive”; for `N/C(=N\OC(=O)c1ccccc1)c1ccccn1` it is “inactive”. The entry for `O=C(Nc1ccc2c(c1)OCCO2)c1ccoc1` is “inactive”; for `COc1ccccc1NC(=O)c1cnc(SCC(=O)NCC2CCCO2)n(C)c1=O` (configuration not stated) it is “inactive”; for `COc1ccc(Cn2c(-c3ccc(C)cc3)c[n+]3ccccc23)cc1` it is “inactive”.

Turning to `COc1ccc2oc(=O)c(C(=O)Nc3ccccc3C)cc2c1`, the outcome was inactive. The entry for `CCC[n+]1c(C)sc2c3c(ccc21)CCCC3` is “inactive”; for `O=C(Nc1ccccc1)C1Cc2ccccc2CN1C(=O)c1ccco1` (configuration not stated) it is “inactive”; for `Cc1ccc(OCCNCc2ccccc2)c(C)c1` it is “inactive”. The entry for `Cc1cc(Cl)ccc1NC(=O)c1ccc2c(c1)OCO2` is “inactive”. On to `CN(C)c1ccc(/C=C(\C#N)c2ccccn2)cc1`, for which the result was inactive. The entry for `O=C1NC2c3c(I)sc(I)c3C(=O)C2O1` (configuration not stated) is “inactive”; for `C/C(=N\Nc1cc(N2CCOCC2)ncn1)c1ccccc1` it is “inactive”.

In the case of `O=C(Nc1ccccc1N1CCN(C(=O)c2ccccc2)CC1)c1ccc([N+](=O)[O-])o1`, the outcome was inactive.

Turning to `COc1ccccc1N1CCN(/N=C/c2cccc(Cl)c2)CC1`, the outcome was inactive.

Turning to `O=C(CS(=O)c1ccc(C(F)(F)F)cc1[N+](=O)[O-])Oc1ccccc1` (configuration not stated), the result was inactive. For `O=C(/C=C\c1ccccc1)NCC(=O)N/N=C/c1ccc(O)cc1O` the value was “inactive”.

`CCOC(=O)/C=c1/s/c(=C/c2ccc3cc(OC)ccc3c2)c(=O)n1CC(=O)NCC1CCCO1` (configuration not stated): the result was inactive.

`CC(C)(C)C(=O)/C(=C/c1ccncc1)n1cncn1`: the result was inactive. For `c1ccc(OCc2nn3c(-c4ccccn4)nnc3s2)cc1`, the outcome was inactive. The entry for `O=C(N/N=C/c1ccccc1Cl)c1n[nH]c2c1CCCC2` is “inactive”; for `N#Cc1cnn2cc(CCN3CCOCC3)c(-c3ccc(F)cc3)nc12` it is “inactive”; for `CCCCC(=O)N/C(N)=N/c1nc2ccccc2o1` it is “inactive”. For `C=CCn1cccc(C(=O)Nc2ccc(C)c(Cl)c2)c1=O` the value was “inactive”; for `N#C/C(C(=O)c1ccccc1)=C1/CCCCCN1`, “inactive”; for `Cc1ccc2cc(NC(=O)Cc3ccccc3)ccc2n1`, “inactive”. For `Cc1cccc(/C=C2/Sc3ccc(C(=O)NCCN4CCCC4)cc3NC2=O)c1`, the result was inactive. Consider `COc1ccc(/C=C2\Sc3ccc(C(=O)NCCN4CCCCCC4)cc3N(C)C2=O)cc1`, for which the outcome was inactive. For `CCN1CCCC1CNC(=O)c1ccc2c(c1)NC(=O)/C(=C\c1ccc(OC)c(OC)c1)S2` (configuration not stated) the value was “inactive”; for `COc1cccc(/C=C2/Sc3ccc(C(=O)NCCN4CCCC4)cc3NC2=O)c1`, “inactive”.

With `CCN1CCN(CCCNC(=O)c2ccc3c(Cl)c4c(nc3c2)CCCC4)CC1`, the outcome was inactive. For `CC1(C)CC(=O)c2cnc(N3CCc4ccccc43)nc2C1` the value was “inactive”. For `CC1=C/C(=N\NC(=S)Nc2cccnc2)CC(C)(C)C1` the value was “inactive”. The entry for `CC(C)(C)NC(=O)CCN(/N=C/c1ccc([N+](=O)[O-])o1)C1=NS(=O)(=O)c2ccccc21` is “inactive”; for `O=C1CCC2S/C(=C/Nc3ccc(C(F)(F)F)cc3)C(=O)N12` (configuration not stated) it is “inactive”; for `Nc1nc2n[nH]nc2c(=O)[nH]1` it is “inactive”. `CN1CCN(c2ccc(NC(=S)NC(=O)c3cccc4ccccc34)cc2)CC1`: the result was inactive. For `CCOc1ccc(-n2c(O)c(/C=N/Nc3nc(C)cc(C)n3)c3ccccc3c2=O)cc1` the value was “inactive”; for `O=C1N=C(N2CCOCC2)S/C1=C\C=C/c1ccccc1`, “inactive”. For `O=C(c1ccc(F)cc1)N1CCC(c2ccccc2)C1` (configuration not stated) the value was “inactive”.

`COc1ccc2c(c1OC)C(=O)N(c1ccc(C)cc1)C2`: the outcome was inactive. For `Cn1cc([N+](=O)[O-])c(C(=O)Nc2cc(Oc3ccccc3)cc([N+](=O)[O-])c2)n1` the value was “inactive”; for `Cc1cnc(NC(=O)c2nn(C)cc2[N+](=O)[O-])s1`, “inactive”. `Cc1ccc(-n2nnnc2CNC(=O)c2ccc([N+](=O)[O-])o2)cc1C`: the result was inactive. For `CCc1cc(C=NC2CCCCC2)c(O)s1` the value was “inactive”; for `Cc1ccc(-n2[nH]c(=O)c(-c3ccccn3)c2C)cc1`, “inactive”. Regarding `O=C(CSc1nc2ccccc2[nH]1)c1ccc2c(c1)OCO2`, the result was inactive. For `O=C(Nc1ccc(Br)cc1)c1ccc2c(c1)OCO2` the value was “inactive”; for `CCc1ccc(-c2cc(C(=O)Nn3cnnc3)c3ccccc3n2)cc1`, “inactive”. As for `CCc1ccccc1NC(=O)CN(C)C(=O)Cn1ncc(Cl)c(Cl)c1=O`, the result was inactive. For `CCOC(=O)c1[nH]cnc1N=Nc1c(O)ccc2ccccc12` the value was “inactive”. Turning to `O=[N+]([O-])c1ccc(/C=N/N=C/c2ccc([N+](=O)[O-])o2)o1`, the outcome was inactive. For `O=C(N/N=C/c1ccc([N+](=O)[O-])o1)c1ccccc1-n1cccc1` the value was “inactive”; for `O=C(N/N=C/c1ccc([N+](=O)[O-])o1)c1sc2ccccc2c1Cl`, “inactive”; for `O=C(Cn1ncc(Cl)c(Cl)c1=O)N1CCOCC1`, “inactive”. The entry for `O=[N+]([O-])c1ccc(/C=N/Nc2ccnc3cc(Cl)ccc23)o1` is “inactive”. `COc1cccc(NC(=O)Nc2cccc(C(=O)O)c2)c1`: the result was inactive. The entry for `COc1cc(OC)cc(C(=O)Nc2ccc3c(c2)OCCO3)c1` is “inactive”. The entry for `C/C(=N/N=C(/C)c1cccs1)c1cccs1` is “inactive”; for `O=C(Nc1nc(-c2ccccn2)cs1)c1ccccc1-n1cnnn1` it is “inactive”. The entry for `COc1ccc(Br)cc1C(C[N+](=O)[O-])c1c(N)n(C)c(=O)n(C)c1=O` (configuration not stated) is “inactive”; for `O=C(CCC1CCCN(C(=O)c2cc3ccccc3o2)C1)NCc1ccc(F)c(F)c1` (configuration not stated) it is “inactive”; for `CCOC(=O)c1sc(NC(=O)Nc2ccc(Cl)cc2)nc1C` it is “inactive”. Regarding `O=C(NC1CCCCC1)c1cc2cc(Br)ccc2o1`, the outcome was inactive. On to `C=CCOc1ccc(/C=C/C(C)=N\O)cc1`, for which the outcome was inactive. The entry for `Cc1cc(C)c(C#N)c(SCc2nnc(-c3ccccc3)o2)n1` is “inactive”; for `COc1ccc2nc(C)cc(SCC(=O)N/N=C/c3ccc(O)cc3O)c2c1` it is “inactive”; for `O=C(CNC(=O)c1ccc(Br)cc1)c1ccccc1` it is “inactive”. The entry for `Nc1ccc(Oc2cccc(Oc3ccc(N)cc3)c2)cc1` is “inactive”; for `O=C(Nc1cc(-c2nc3ncccc3o2)ccc1Cl)c1ccc([N+](=O)[O-])o1` it is “inactive”.

Take `COc1ccc(C[C@H]2CN3C(=NC[C@@H]3C(C)C)N2CCNC(=O)c2ccc(C)c(Br)c2)cc1`: the result was inactive. For `CCOc1ccc(C(=O)Nc2cccc(C(=O)O)c2C)cc1Cl` the value was “inactive”; for `COc1cccc(C(=O)Oc2c(CN3CCOCC3)cc(Cl)c3cccnc23)c1`, “inactive”; for `Cc1onc(-c2ccccc2)c1C(=O)N/N=C/c1ccc([N+](=O)[O-])s1`, “inactive”. The entry for `CCOc1ccc(NC(=O)CCC(=O)N/N=C/c2ccc([N+](=O)[O-])s2)cc1` is “inactive”. For `O=C(N/N=C/c1ccc([N+](=O)[O-])s1)c1ccccc1Br` the value was “inactive”; for `O=C(N/N=C/c1ccc([N+](=O)[O-])s1)c1ccccc1`, “inactive”; for `Cc1ccccc1C(=O)N/N=C/c1ccc([N+](=O)[O-])s1`, “inactive”. As for `O=C(N/N=C/c1ccc([N+](=O)[O-])s1)c1cccc(Br)c1`, the outcome was inactive. On to `O=C(CNC(=O)c1cccc(F)c1)N/N=C/c1ccc([N+](=O)[O-])s1`, for which the result was inactive. As for `CC(=O)c1ccc(S(=O)(=O)N2CCN(C(=O)/C=C/c3ccc4ccccc4n3)CC2)cc1`, the result was inactive. For `CN(C)c1ccc(/C=N/N2CCN(c3ccccn3)CC2)cc1` the value was “inactive”; for `CC(=O)Nc1nc(C)c(-c2csc(Nc3cccc(C(C)=O)c3)n2)s1`, “inactive”; for `O=C(O)c1ccccc1C(=O)Nc1ccc(Oc2cccc3ccccc23)cc1`, “inactive”. For `O=C(Nc1ccc(N2CCOCC2)c(Cl)c1)c1cccc(F)c1` the value was “inactive”; for `O=C(CNC(=O)c1ccccc1)N/N=C/c1ccc([N+](=O)[O-])s1`, “inactive”; for `O=C(Cc1ccccc1)NCC(=O)N/N=C/c1ccc([N+](=O)[O-])s1`, “inactive”. The entry for `CCCN1C(=O)c2ccc(C(=O)Nc3cc(C)ccc3O)cc2C1=O` is “inactive”; for `Cc1cc(C)c2c(N)c(C(=O)N/N=C/c3ccccc3)sc2n1` it is “inactive”. Consider `Cc1c(Cl)c([N+](=O)[O-])nn1Cc1ccc(C(=O)N/N=C\c2cc(Cl)ccc2O)o1`, for which the result was inactive.

For the molecule `O=C(Nc1cccc(S(=O)(=O)N2CCCCC2)c1)c1ccc([N+](=O)[O-])o1`, the outcome was inactive. The entry for `O=C(Nc1ccc(S(=O)(=O)N2CCCCCC2)cc1)c1[nH]ncc1[N+](=O)[O-]` is “inactive”. The entry for `O=C(CCl)Nc1cccc(S(=O)(=O)NC2=NCCCCC2)c1` is “inactive”. The entry for `O=C(CSc1nnnn1-c1ccc(O)cc1)Nc1cccc(S(=O)(=O)N2CCCC2)c1` is “inactive”; for `COc1ccc(NS(=O)(=O)c2cc(NC(=O)CNC(=O)c3cccc(OC)c3)ccc2C)cc1` it is “inactive”; for `O=C(N/N=C\c1cc(Cl)ccc1O)c1ccc(S(=O)(=O)N2CCCCC2)cc1` it is “inactive”. Consider `Cc1cccc(NC(=O)Cc2ccc(Br)cc2)n1`, for which the outcome was inactive. For `Cc1ccc(Nc2nnc(-c3ccccc3N)o2)cc1C` the value was “inactive”; for `COc1ccc(NC(=O)C2COc3ccccc3O2)cc1` (configuration not stated), “inactive”. `Cn1nnnc1Sc1ncnc2scc(-c3cccs3)c12`: the result was inactive. The entry for `Cc1csc(NC(=O)Cc2c(F)cccc2Cl)n1` is “inactive”.

The values are drawn from PubChem BioAssay AID493240 (Broad Institute, 2011).
